Rows were chosen to be rich in hits. Some 9.3% of all compounds tested hit in one or more screens of this group.
NPC1 promoter act: qHTS Assay for NPC1 Promoter Activators. Huh7 NPC1 promoter luciferase reporter, 24 h. Potency, µM (series often up to 9.22 µM), for inactives: top-dose activation, most hits filed as activators. 320,000 compounds, 2.4% hits. AID 485313, 2010; also: % of control where 0% means no effect; nearly all actives have a fitted effect of over 60% in size
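NPC1 promoter–luciferase Huh7 cells; 24 h compound; luminescence.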
ELG1 DNA repair: qHTS screen for small molecules that inhibit ELG1-dependent DNA repair in human embryonic kidney (HEK293T) cells expressing luciferase-tagged ELG1; HEK293T ELG1-luciferase reporter, luminescence, 16 h; DNA damage induced by 5-fluorouridine; 330,000 compounds, 2.3% hits; Potency, µM (top dose mostly 46.1 µM), without a hit: at the highest dose activity change, negative = inhibition, usual class: inhibitors; also: % is scaled to controls: 0 for no effect and ±100 for the full control effect; nearly all actives have a fitted effect of over 55% in size
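Cells (2,000 per well) received 5-fluorouridine plus test compound or DMSO and were incubated 16 hr at 37 °C, 5% CO2. Luciferase activity was read by luminescence 30 min after ONE-Glo addition; signal suppression marked inhibition of damage-induced ELG1 function.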
SMN2 splice up: qHTS Assay for Enhancers of SMN2 Splice Variant Expression | HEK293 SMN2-luciferase splicing reporter, luminescence, 30-36 h | Potency, µM (top dose mostly 46.1 µM), for inactives: at the top dose activity change, positive = activation, actives largely listed as activators | 210,000 compounds, 2.8% hits; also: % of control where 0% means no effect; nearly all actives have a fitted effect of over 55% in size
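HEK293 cells carry an SMN2 […]–luciferase reporter in which exon 7 inclusion puts luciferase in frame. Cells were plated 10-12 h before compound addition, then incubated 30-36 h at 37C. ONE-Glo luminescence was read; sodium butyrate at 4.5 mM final served as control.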
Rab9 promoter act: qHTS Assay for Rab9 Promoter Activators | Potency, µM (top dose mostly 9.22 µM), for the others: top-dose activation, negative = inhibition, actives largely listed as activators | 320,000 compounds, 2.8% hits | Huh7 Rab9 promoter-luciferase reporter, luminescence, 24 h; also: % of control where 0% means no effect; nearly all actives have a fitted effect of over 60% in size
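Huh7 reporter line, Rab9 promoter upstream of luciferase. Compound exposure 24 h at 37 °C in reduced-serum medium with 10% FBS. Read-out: luminescence.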
FLuc modulator: qHTS profiling assay for firefly luciferase inhibitor/activator using purifed enzyme and Km concentrations of substrates (counterscreen for miR-21 project) | Potency, µM (titrated, usually from 57.5 µM), without a hit: top-dose activity change, negative = inhibition, actives largely listed as inhibitors | 360,000 compounds, 6.9% hits | Luciferin 4-monooxygenase (Photinus pyralis), P08659 | purified FLuc, Km substrates, luminescence inhibition | AID 588342, 2011;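 also: plate controls were vehicle for no effect and reference inhibitor for full effect; nearly all actives have a fitted effect of over 55% in size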
Target sequence (P08659 whole entry, looked up): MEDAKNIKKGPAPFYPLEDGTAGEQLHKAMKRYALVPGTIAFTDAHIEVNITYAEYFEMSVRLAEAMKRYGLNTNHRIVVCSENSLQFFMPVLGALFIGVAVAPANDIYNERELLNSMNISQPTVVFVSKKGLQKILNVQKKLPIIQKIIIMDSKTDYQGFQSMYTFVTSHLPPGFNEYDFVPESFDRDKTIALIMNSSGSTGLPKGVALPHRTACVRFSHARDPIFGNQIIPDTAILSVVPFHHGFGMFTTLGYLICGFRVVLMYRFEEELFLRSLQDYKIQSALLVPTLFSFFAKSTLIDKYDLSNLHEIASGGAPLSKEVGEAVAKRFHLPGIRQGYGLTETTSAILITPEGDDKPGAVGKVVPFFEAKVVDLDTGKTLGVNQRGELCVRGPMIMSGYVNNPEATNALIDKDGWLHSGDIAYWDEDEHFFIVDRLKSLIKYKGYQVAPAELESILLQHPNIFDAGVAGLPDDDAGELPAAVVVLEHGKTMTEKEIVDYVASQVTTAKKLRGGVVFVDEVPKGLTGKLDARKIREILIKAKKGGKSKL
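Purified P. pyralis luciferase, 10 nM final, with Km-level 10 uM D-luciferin and 10 uM ATP in 50 mM Tris acetate pH 7.5, 10 mM Mg acetate, 0.01% Tween-20, 0.05% BSA; 6-point qHTS titration about 60 µM downward; luminescence read.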
ELG1 genotox: qHTS screen for small molecules that induce genotoxicity in human embryonic kidney (HEK293T) cells expressing luciferase-tagged ELG1; HEK293T ELG1-luciferase reporter, luminescence, 16 h; Potency, µM (top dose mostly 46 µM), without a hit: at the highest dose activity change, positive = activation, most hits filed as activators; 330,000 compounds, 1.3% hits; AID 504466, 2011; also: % of control where 0% means no effect; nearly all actives have a fitted effect of over 60% in size
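Quantitative HTS format in 1536-well plates. HEK293T ELG1-luciferase reporter cells receive test compound and are incubated 16 hr at 37 °C, 5% CO2; ONE-Glo added, 30 min room temperature, then luminescence read.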
An asterisk follows results filed as active; ? = inconclusive; . = not tested or not shown. Calls follow the shape of the dose curve; as a rule, active = well fitted curve in the direction sought with a large enough effect; inconclusive = small, poorly fitted or top-dose-only effect, or another doubt; inactive = no such curve, though single readings can be large; an effect the other way counts as inactive or inconclusive. Potency is read from the fitted curve at half-maximal effect.

SMILES | NPC1 promoter act | ELG1 DNA repair | SMN2 splice up | Rab9 promoter act | FLuc modulator | ELG1 genotox
CCCCC/C=C\C/C=C\C/C=C\CC1OC1CCCC(=O)O (stereo not given) | . | . | 11% | . | . | .
Cc1nc2ccc(NC(=O)c3ccc(Br)o3)cc2s1 | 2.8µM* | ? | 11µM* | 2.5µM* | 15µM* | -3%
COc1ccc(OCCn2c(C3CC(=O)N(c4ccc(F)cc4)C3)nc3ccccc32)cc1 (stereo not given) | . | . | -4% | . | -2% | .
CCOc1ccc(-c2nnc(NC(=O)C3CCCC3)o2)cc1 | 7% | ? | . | 30% | ? | 10%
CC1(C)CC(=O)C2=C(C1)Nc1ccccc1N=C2 | -1% | 6% | ? | -3% | 6.7µM* | 11%
COC(=O)c1ccc(NC(=S)NC2CC3CCC2C3)cc1 (stereo not given) | 23% | ? | ? | 23% | 21µM* | 6%
Cc1ccccc1/C=N/NC(=O)c1sccc1C | ? | ? | 10µM* | 2.2µM* | 1.5µM* | 18µM*
COc1cc(/C=N/c2oc(C)c(C)c2C#N)cc(Br)c1O | -1% | 42% | . | -3% | 15µM* | 0%
CCN(CC)S(=O)(=O)c1ccc(N2CCOCC2)c(NC(=O)c2cc(Cl)c3c(c2)OCO3)c1 | . | 8.2µM* | . | . | . | 0%
Cc1ccc(S(=O)(=O)N(C)c2ccc(C(=O)NCCc3ccccc3)cc2)cc1 | 29% | ? | . | ? | ? | 15%
CCOC(=O)CSc1nc(-c2ccncc2)ccc1C#N | 1.3µM* | ? | 1.1µM* | 0.4µM* | ? | ?
CCOc1ccc(N2CC(c3nc4ccccc4n3CCCOc3ccc(OC)cc3)CC2=O)cc1 (stereo not given) | . | . | 7% | . | 24µM* | .
CCOC(=O)C1CCN(C(c2cccnc2)c2c(NC(=O)c3ccco3)sc(C)c2C)CC1 (stereo not given) | -15% | 15µM* | -35% | -15% | -10% | 1%
CC(=O)NC(Cc1c[nH]c2ccccc12)C(=O)OCC(=O)Nc1cc(C)on1 (stereo not given) | 2% | 12% | -12% | -5% | -1% | -1%
CCNc1nc(NCC)nc(OCCOC(C)=O)n1 | -3% | ? | 10% | -4% | -5% | 4%
O=C(c1cnn2c(C(F)F)cc(-c3ccccc3)nc12)N1CCc2ccccc2C1 | -6% | ? | . | -8% | -5% | -2%
CCCN(Cc1ccc(C)cc1)C(=O)c1ccc(CNS(=O)(=O)c2ccc(C(C)=O)cc2)cc1 | ? | ? | . | ? | 21µM* | 1%
c1cncc(-c2nnc3sc(C4CCCCC4)nn23)c1 | 2% | -1% | 7% | 1% | 3% | 0%
O=C(COC(=O)c1ccc(F)c(S(=O)(=O)N2CCOCC2)c1)c1ccc(Br)cc1 | -1% | 4% | . | -3% | ? | 0%
CCOC(=O)C1CCN(C(=O)c2ccc3c(c2)NC(=O)/C(=C/c2ccccc2)S3)CC1 | -6% | -11% | . | -5% | -16% | -4%
O=C1c2ccccc2C(=O)N1CCSC(=S)N1CCOCC1 | ? | ? | ? | ? | 12µM* | ?
COc1ccc(-c2nnc(SCc3ccccc3F)o2)cc1 | 1.3µM* | ? | 11µM* | 1.4µM* | 1.5µM* | 1µM*
O=C(CSc1ncccn1)Nc1ccc(S(=O)(=O)N2CCCCC2)cc1 | 1% | 4% | -7% | 0% | 0% | 0%
CCOc1ccc(/C=C2/SC(=S)N(n3c(C)ccc3C)C2=O)cc1 | -2% | 13% | -20% | -2% | -2% | -6%
O=C1C=C(Nc2ccccc2)c2ccccc2C1=O | -41% | 9.2µM* | -103% | -37% | ? | -16%
COC(=O)c1[nH]c2cc(OC)ccc2c1NC(=O)CN1CCC(C(N)=O)(N2CCCCC2)CC1 | -3% | -30% | 3% | 2% | 6% | -3%

Screens: PubChem, National Center for Advancing Translational Sciences (NCATS)
